# Results taken from PubChem BioAssay AID651593 (National Center for Advancing Translational Sciences (NCATS), 2012).
# Values joined by “and” are separate entries in the source; they are usually repeats but may differ in a detail not shown here. Equal values may be shown once. In all, about 1,100 compounds went through this assay and about 860 (78%) were called active. Inconclusive results (about 19%) are left out. Calls come from the whole dose curve; as a rule, active = well fitted activation curve with a large enough effect; inconclusive = small, poorly fitted or top-dose-only effect; inactive = flat fitted curve, though single readings scatter. The set was probably picked from earlier hits. This is one part of the list.
# Assay: qHTS of Nrf2 Activators: Hit Validation in Primary Assay; note: nearly all actives have a fitted effect of over 70% in size
# Conditions: Nrf2/ARE reporter cell assay; Potency: activation; series mostly up to 46.1 µM
# Procedure, shortened: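 Luminescence from Steady-Glo lysis reagent, read after 30 min, reported ARE-luciferase activity in AREc32_fluc stable cells. Compounds were tested at several concentrations, incubated 24 h at 37 °C with 5% CO2 following overnight seeding.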
# Potency is the fitted concentration of half-maximal effect.
row,SMILES,Potency
1,O=C(Nc1cc(Br)ccc1O)c1cnn2c(C(F)F)cc(C3CC3)nc12,3.26 µM (active)
2,Cc1[nH]c2ccccc2c1N=Nc1ccccc1F,4.11 µM (active)
3,O=C(CSc1ncnc2c1oc1ccccc12)NCc1ccco1,13 µM (active)
4,O=c1oc2ccccc2cc1-c1nc(-c2cccs2)cs1,3.66 µM (active)
5,O=[N+]([O-])c1cc2c(cc1Br)-c1ccccc1C2,2.31 µM (active)
6,CCCn1nc([N+](=O)[O-])c(C(C#N)c2nc3ccccc3s2)c(Cl)c1=O (stereo unspecified),2.31 µM (active)
7,N/C(=N\OC(=O)c1cccc2ccccc12)c1ccc(Br)cc1,9.2 µM (active)
8,Nc1nonc1N/N=C/c1c(O)ccc2ccccc12,6.51 µM (active)
9,O=C(CN1CC(=O)Oc2ccccc21)OCC(=O)c1ccc(F)cc1,18.4 µM (active)
10,O=[N+]([O-])c1cccc(N2Cc3ccccc3C2)c1,20.6 µM (active)
11,O=[N+]([O-])c1ccc(/C=N/Nc2ccc3ccccc3c2)o1,2.91 µM (active)
12,O=C(Nc1ncnc2sc3c(c12)CCCCC3)c1ccco1,0.58 µM (active)
13,COc1ccc([C@H]2Cc3cccc(O)c3C(=O)O2)cc1O,inactive
14,Cc1cc(-c2sccc2Br)nc(-n2cccc2)n1,3.66 µM (active)
15,O=C(CSc1nccc(-c2cccs2)n1)Nc1ccc(F)c(Cl)c1,20.6 µM (active)
16,O=C(NC(=S)Nc1cc(C(F)(F)F)ccc1Cl)c1ccccc1,2.91 µM (active)
17,COc1ccc(O)c(-c2cc(-c3ccccc3Cl)[nH]n2)c1,2.91 µM (active)
18,Oc1ccc(Cl)cc1-c1cc(-c2ccco2)[nH]n1,3.66 µM (active)
19,COc1ccc(Br)cc1/C=N/Nc1ccccn1,2.59 µM (active)
20,N#C/C(=C(/O)c1ccco1)c1nc2ccccc2[nH]1,2.59 µM (active)
21,Clc1ccc(C=Cc2ccccn2)cc1,5.17 µM (active)
22,O=C(/C(C=Nc1ccc(F)cc1)=C(/O)c1ccco1)C(F)(F)F,20.6 µM (active)
23,O=C(COC(=O)/C=C/c1ccco1)Nc1ccc(F)cc1Cl,5.8 µM (active)
24,COc1ccccc1CNC(=O)COC(=O)c1cc(-c2ccco2)nc2ccccc12,9.2 µM (active)
25,Cc1cccc(C)c1NC(=S)NC(=O)c1cccc(Cl)c1,3.26 µM (active)
26,O=C(Nc1ccccc1O)c1cccc(NC(=O)c2ccco2)c1,4.11 µM (active)

row,SMILES,Potency
1,CCOc1ccc(Br)cc1-c1noc(-c2cccs2)n1,2.31 µM (active)
2,S=c1[nH]nc(-c2ccco2)n1/N=C/c1cccc(Cl)c1Cl,10.3 µM (active)
3,O=C(/C=C/c1ccc(-c2ccccc2[N+](=O)[O-])o1)c1ccccc1,3.66 µM (active)
4,O=C(C=Cc1ccccc1Cl)c1ccccc1,18.4 µM (active)
5,COc1ncccc1-c1cc2nc(NCCNC(C)=O)n(C)c(=O)c2s1,2.59 µM (active)
6,c1ccc(Cn2ncc3c(NCc4ccco4)ncnc32)cc1,2.06 µM (active)
7,Cc1ccc(S(=O)(=O)c2nc(S(C)(=O)=O)sc2N2CCC3(CC2)OCCO3)cc1,10.3 µM (active)
8,Nc1ccccc1N1C(=O)c2cccc3cccc(c23)C1=O,16.4 µM (active)
9,Cn1c(N)c(C(=O)COC(=O)c2nc(Cl)ccc2Cl)c(=O)n(C)c1=O,1.46 µM (active)
10,O=C(Nc1ccccn1)Nc1ccccc1Cl,9.2 µM (active)
11,COc1ccc(N2CCCC2)c(NC(=O)c2ccc([N+](=O)[O-])o2)c1,6.51 µM (active)
12,O=C(Oc1ccccc1/C=C\C(=O)c1cc2ccccc2o1)c1ccccc1,4.61 µM (active)
13,Cc1ccc2ccc(C3C(=O)c4ccccc4C3=O)nc2c1,1.64 µM (active)
14,Cc1ccc(O)c(NC(=O)c2cc([N+](=O)[O-])ccc2Cl)c1,2.91 µM (active)
15,COC(=O)c1sc(NC(=O)c2ccco2)nc1C,10.3 µM (active)
16,[O-][n+]1onc2c3ccnnc3ccc21,10.3 µM (active)
17,c1ccc(CNc2nc(NCc3ccco3)nc(N3CCOCC3)n2)cc1,5.17 µM (active)
18,CC1Sc2n(c3ccccc3[n+]2C)N=C1c1ccccc1 (stereo unspecified),7.31 µM (active)
19,COC(=O)c1ccc(Cl)cc1NC(=O)/C=C/c1ccc(C)o1,2.06 µM (active)
20,Cc1cccc2cc3c(nc12)-c1ccccc1C3=O,10.3 µM (active)
21,COc1ccc(-c2cc3ccccc3oc2=O)cc1NC(=O)c1ccc([N+](=O)[O-])o1,3.26 µM (active)
22,COc1cccc(NC(=O)c2nn(C)cc2Br)c1,16.4 µM (active)
23,Cc1cc(C)c2c(NC(=S)NC(=O)c3ccccc3)nn(C)c2n1,7.31 µM (active)
24,Cc1cc(C)cc(OC(=O)CS(=O)c2ccc(C(F)(F)F)cc2[N+](=O)[O-])c1 (stereo unspecified),18.4 µM (active)
25,CCN(CC)CCNC(=O)C(Cl)=C1C(Cl)=C(Cl)C(Cl)=C1Cl,3.66 µM (active)
26,O=c1c(-c2ccco2)[n+]([O-])c2ccccc2n1OCc1c(F)cccc1F,0.58 µM (active)

row,SMILES,Potency
1,O=C(NC(=S)Nc1cnc2ccccc2c1)c1ccccc1,2.59 µM (active)
2,O=[N+]([O-])c1ccccc1C=NNc1ccccc1,5.17 µM (active)
3,O=C(Cn1cnc2ccccc21)N/N=C/C(Br)=C/c1ccccc1,20.6 µM (active)
4,O=C(CSc1ccc(-c2ccco2)nn1)N1CCCC1,1.84 µM (active)
5,CCn1c(NC(=O)c2cccs2)nc2ccccc21,5.17 µM (active)
6,O=C(CSc1ncnc2c1oc1ccccc12)c1cccs1,5.17 µM (active)
7,NC(=O)c1c(NC(=O)c2ccco2)sc2c1CCC2,2.59 µM (active)
8,CS(=O)(=O)c1nc(S(=O)(=O)c2ccc(Cl)cc2)c(N2CCC3(CC2)OCCO3)s1,9.2 µM (active)
9,COC(=O)c1sccc1NC(=O)c1cccc(Cl)c1,20.6 µM (active)
10,CN1C2CCC1/C(=C\c1ccccc1)C(=O)/C2=C\c1ccccc1,2.91 µM (active)
11,CCn1c(=O)c([N+](=O)[O-])c(NCc2ccco2)c2ccccc21,5.8 µM (active)
12,S=c1[nH]nc(-c2ccccc2)n1/N=C/C=C/c1ccco1,inactive
13,COc1ccc2c(c1)C1=NN(/C(C)=C/C(C)=O)C(c3cccc(F)c3)C1CC2 (stereo unspecified),5.8 µM (active)
14,N#C/C(=C(/O)c1ccco1)c1nc2ccccc2s1,1.64 µM (active) and 2.06 µM (active)
15,CC1CCCCC1NC(=O)COC(=O)c1c2c(nc3ccccc13)/C(=C/c1ccco1)CC2 (stereo unspecified),8.2 µM (active)
16,O=[N+]([O-])c1cccc2ccc(/C=C/c3ccc(F)cc3)nc12,1.84 µM (active)
17,O=C(Nc1cc(-c2nc3cc(Cl)ccc3o2)ccc1Cl)c1ccco1,1.3 µM (active)
18,Clc1cc(Cl)cc(Nc2ncnc(-n3cccc3)n2)c1,2.59 µM (active)
19,FC(F)(F)c1ccccc1Cc1c(-c2ccccc2)nc2c3ccccc3ccn12,14.6 µM (active)
20,COc1cc(-c2noc(-c3cccs3)n2)cc(OC)c1OC,13 µM (active)
21,O=C(/C=C/c1ccco1)Nc1ccc(Cl)c(-c2nc3cc(Cl)ccc3o2)c1,1.16 µM (active)
22,N#C/C(=C\c1ccccc1)c1ccccn1,13 µM (active)
23,O=[N+]([O-])c1ccc(Cl)cc1N/N=C/c1ccncc1,0.731 µM (active)
24,COC(=O)c1ccc2nc(-c3ccco3)c(Cc3cccc(Cl)c3)n2c1,23.1 µM (active)
25,O=C(/C=C/c1ccc2c(c1)OCO2)c1ccc(O)cc1O,14.6 µM (active)
26,O=C(Nc1nc2c(Cl)cccc2s1)c1ccc([N+](=O)[O-])o1,3.66 µM (active)

row,SMILES,Potency
1,O=[N+]([O-])c1cnccc1-n1nnc2ccccc21,18.4 µM (active)
2,CN(C)CCN(C(=O)/C=C/c1cccs1)c1nc2ccc(F)cc2s1,2.06 µM (active)
3,N#C/C(=C\c1c(Oc2ccc(Cl)cc2)nc2ccccn2c1=O)C(=O)NC1CCS(=O)(=O)C1 (stereo unspecified),2.06 µM (active)
4,c1ccc2c(-c3nc4ncccc4o3)cccc2c1,6.51 µM (active)
5,O=C(Nc1ccccc1F)c1ccc(-c2cccc([N+](=O)[O-])c2)o1,2.31 µM (active)
6,O=[N+]([O-])c1ccc(Cl)c(/C=N/n2c(-c3ccncc3)n[nH]c2=S)c1,11.6 µM (active)
7,Nc1nc(Nc2ccccc2F)nc(NCc2ccco2)c1[N+](=O)[O-],2.31 µM (active)
8,Oc1ccc(Cl)cc1/C=C/c1ccc2cccc(O)c2n1,4.61 µM (active)
9,COC(=O)c1sccc1NC(=O)Nc1ccc(Cl)c(Cl)c1,14.6 µM (active)
10,Fc1ccc2nncc(SCc3ccccc3Cl)c2c1,2.06 µM (active)
11,COc1ccc(COc2ccsc2C(=O)Nc2ccc(Cl)cc2)cc1,4.61 µM (active)
12,O=c1c2ccccc2oc2cc(Br)ccc12,2.59 µM (active)
13,O=C(CSc1nnc(-c2ccco2)c(-c2ccco2)n1)c1ccccc1,5.17 µM (active)
14,O=C1C=C(C#Cc2ccccc2)C[C@@H](c2ccc(F)cc2)C1,11.6 µM (active)
15,CCn1c(SCC(=O)N/N=C/C=C/c2ccco2)nc2ccccc21,1.46 µM (active)
16,Cn1c(=O)c2nc(NCc3ccccc3)sc2n(C)c1=O,1.46 µM (active)
17,CC(=O)OC1(C(C)=O)CCC2C3CC(C(F)(F)F)C4=CC(=O)CCC4(C)C3CCC21C (stereo unspecified),4.61 µM (active)
18,CCOC(=O)c1ccsc1NC(=O)CCS(=O)(=O)c1ccccc1,18.4 µM (active)
19,CC(=O)c1sc2nc(-c3cccs3)cc(C(F)(F)F)c2c1N,2.59 µM (active)
20,O=C(COCc1cc(-c2ccc(F)cc2)on1)Nc1cc(Cl)ccc1O,8.2 µM (active)
21,Cc1ccc(S(=O)(=O)c2nc(S(C)(=O)=O)sc2N2CC(C)OC(C)C2)cc1 (stereo unspecified),18.4 µM (active)
22,O=C(Nc1nc2ccc(F)cc2s1)c1ccc([N+](=O)[O-])o1,3.66 µM (active)
23,O=c1[nH]n(Cc2ccccc2)c(=O)c2ccccc12,4.11 µM (active)
